In PubChem BioAssay AID633 (Emory University Molecular Libraries Screening Center, 2007):
In all, about 86,000 compounds went through this assay and about 1,100 (1.3%) were called active. The list comes from a sample in which actives are over-represented; it also holds similar structures and randomly drawn compounds. A number with no mark means an inactive call.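 Rule for the calls: active = compounds whose percent inhibition of the receptor-coactivator binding signal exceeds about 50% in the single-dose screen (limit read from the data); inactive = the rest.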

molecular target: Estrogen receptor beta (Homo sapiens) (UniProt Q92731); assay: blockers of coactivator peptide binding to ERβ – biochemical, TR-FRET, ERβ LBD, SRC-1 peptide, primary screen (AID 633); conditions: TR-FRET ER-beta LBD / SRC1-Cy5 peptide binding; at 25.6 µM; stronger effect = higher value; receptor agonist-loaded with 1 µM estradiol;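 note: 0% = receptor plus peptide wells without compound and 100% = peptide-only wells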
Sequence (Q92731 whole entry, looked up, the tested form may be a part): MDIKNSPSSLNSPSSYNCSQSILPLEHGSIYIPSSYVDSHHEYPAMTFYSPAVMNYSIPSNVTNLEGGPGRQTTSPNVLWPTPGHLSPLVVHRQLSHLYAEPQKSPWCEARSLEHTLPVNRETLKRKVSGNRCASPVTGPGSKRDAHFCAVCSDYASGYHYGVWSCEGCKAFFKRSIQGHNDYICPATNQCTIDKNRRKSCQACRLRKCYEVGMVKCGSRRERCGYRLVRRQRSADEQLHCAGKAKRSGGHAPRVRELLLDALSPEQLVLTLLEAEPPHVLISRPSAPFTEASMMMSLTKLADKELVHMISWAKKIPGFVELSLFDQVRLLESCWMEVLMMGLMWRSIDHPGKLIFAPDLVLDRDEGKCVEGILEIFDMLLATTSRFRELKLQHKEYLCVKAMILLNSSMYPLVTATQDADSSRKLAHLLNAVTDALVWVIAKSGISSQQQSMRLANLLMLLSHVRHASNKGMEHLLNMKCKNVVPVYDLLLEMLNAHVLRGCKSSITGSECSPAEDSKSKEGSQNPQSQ

SMILES | inhibition
O=C(NCC(=O)N(Cc1cccs1)C(C(=O)NC1CCCCC1)c1ccco1)c1cccs1 (stereo not drawn) | 6.36%
Cc1ccc(S(=O)(=O)NCc2cn3ccsc3n2)c(C)c1 | 0.6%
COc1ccc(NC(=O)CCN2CCCC2)c(OC)c1 | -0.42%
O=C(COC(=O)C12CC3CC(CC(C3)C1)C2)NCc1ccco1 | 13.8%
O=C(CCC(=O)c1cccs1)NCc1ccccc1 | 12.1%
ON=C1/C(=N\O)CC2(C/C1=N/O)OCCO2 | 60.3% (active)
O=C(CN1CCSCC1)N/N=C/c1ccc(F)cc1F | 12.6%
CCOc1cc(N2CCOCC2)c(OCC)cc1NC(=O)COc1cccc2cccnc12 | 61.6% [fluorescence artefact?] (active)
Cc1cc(NC(=O)CSc2nc(C(C)C)nc3sc4c(c23)CCC(C)C4)no1 (stereo not drawn) | -5.67%
O=C(NCCCCCCNC(=O)NCc1ccco1)NCc1ccco1 | -27.9%
COC(=O)c1cnn2c(C(F)(F)F)cc(-c3ccco3)nc12 | 58.5% (active)
Nc1ccc(-c2nnc(-c3ccc(-c4ccccc4)cc3)o2)cc1 | 19.9%
COc1ccc(-n2c(C)csc2=S)cc1 | -15.3%
Cc1cc(O)cc(O)c1C(=O)Cc1cnn(-c2ccccc2)c1 | -7.76%
C=CCn1c(CC(=O)Nc2cccc(OC)c2)nnc1SCC(=O)NC1CCCCC1 | -1.41%
CC1CN(S(=O)(=O)c2ccccc2)C(C)CN1S(=O)(=O)c1ccccc1 (stereo not drawn) | 1.26%
O=C(COc1ccccc1)Nc1nonc1NC(=O)COc1ccccc1 | 4.67%
COc1ccc2[nH]cc(/C=C(/C#N)S(=O)(=O)c3ccccc3)c2c1 | 54.7% [fluorescence artefact?] (active)
Cn1nc(-c2ccccc2)c(CSc2cccc(Cl)c2)c1Cl | -3.81%
COc1ccc2[nH]c(=O)c(-c3noc(-c4ccc(F)cc4)n3)cc2c1 | 63.8% [fluorescence artefact?] (active)
CC(Sc1nc2ccccc2c(=O)n1Cc1ccco1)C(=O)c1ccccc1 (stereo not drawn) | -2.69%
CCCn1c(C(Cc2ccccc2)NC(=O)COC)nc2ccccc21 (stereo not drawn) | 46.8%
COC(=O)C1=C(C(=O)c2ccc(C)cc2)C(c2ccccc2)n2nnnc2N1 (stereo not drawn) | -1.03%

SMILES | inhibition
Cc1nc2sc(C(c3ccco3)N3CCOCC3)c(O)n2n1 (stereo not drawn) | -29.9%
COc1ccc(-c2nnc(SCC(=O)c3ccco3)n2-c2ccccc2)cc1 | 7.14%
COc1ccccc1NC(=O)C1CCCN(c2cc(C)nc3ncnn23)C1 (stereo not drawn) | -2.37%
CCOC(=O)c1ccccc1NS(=O)(=O)c1ccc(OC)cc1 | -1.65%
CCOc1ccc(C(O)Cc2nc3ccccc3n2C)cc1 (stereo not drawn) | -4.37%
COCCCn1c(SCC(=O)Nc2ccccc2)nnc1-c1ccncc1 | 1.64%
Cn1c(NN)nc2sc3c(c2c1=O)CCC3 | -7.13%
c1ccc2c(-c3nn4nnnc4c4ccccc34)cccc2c1 | -6.58%
Cc1cc(S(=O)(=O)NC2CCCCC2)ccc1OCC(=O)NCc1cccnc1 | -4.71%
CC1(N2CCOCC2)CC2(O)C(=[N+]1[O-])CCc1nonc12 (stereo not drawn) | 58.1% (active)
O=c1c2ccccc2nc(CSc2nnnn2-c2ccccc2)n1-c1ccccc1 | 61.2% [fluorescence artefact?] (active)
C=CCn1c(SCc2cc(C(=O)OC)c(C)o2)nnc1-c1ccncc1 | 51.1% (active)
O=c1c2ccccc2nnn1CSc1nnnn1-c1ccccc1 | -2.64%
CCOC(=O)c1sc(NC(=O)c2ccncc2)nc1C | -4.81%
O=C(CSC1=Nc2ccccc2C2=NC(CC(=O)NCc3ccco3)C(=O)N12)NCc1ccco1 (stereo not drawn) | 16.1%
CCCCOC(=O)Cn1c(=O)n(CC(=O)OCCCC)c2cc(C)ccc21 | -3.48%
COc1ccc(CC(NC(C)=O)C(=O)N2CCN(C(=O)Nc3cccc(Cl)c3)CC2)cc1OC (stereo not drawn) | -8.98%
C=CCn1c(=O)c2ccccc2n2c(SCC(=O)N3CCCc4ccccc43)nnc12 | -1.59%
Cc1ccc(S(=O)(=O)NC(=O)COc2ccccc2C)cc1 | 8.77%
CCC(C)NC(=O)CSC1=Nc2ccccc2C2=NC(CCC(=O)NCc3ccco3)C(=O)N12 (stereo not drawn) | -5.03%
COC(=O)c1cc(NC(=O)C2C3C=CC(C3)C2C(=O)O)cc(C(=O)OC)c1 (stereo not drawn) | -3.6%
COc1ccc(NC(=O)CSc2nc(NS(=O)(=O)c3ccc(C)cc3)cc(=O)[nH]2)cc1 | -6.84%
COc1ccc(N2C(=O)C3CCCN3C2c2cccc(OC)c2)cc1 (stereo not drawn) | -7%

SMILES | inhibition
CN(C)CCCNc1c2c(c(C#N)c3nc4ccccc4n13)CCC2 | 70.9% [fluorescence artefact?] (active)
CCCn1c(=O)c2ccccc2n2c(SCC(=O)/C(C#N)=C(\C)N)nnc12 | 50.4% [fluorescence artefact?] (active)
Cc1nc2c(c(=O)n1Cc1ccco1)c1nc3ccccc3nc1n2Cc1ccccc1 | 59.7% [fluorescence artefact?] (active)
COc1ccc(Cc2nnc(NC(=O)Cc3cccs3)s2)cc1 | 92% (active)
CCOC(=O)C1=C(C)NC(SC)=NC1c1ccccc1 (stereo not drawn) | -3.63%
N#CC1=C(N)N(c2ccccc2)C2=C(C(=O)CCC2)C1c1ccccc1 (stereo not drawn) | -5.84%
CCCc1ccc(-c2csc(NC(=O)Cc3cccs3)n2)cc1 | 11.4%
CCOc1ccccc1C(=O)NC1CC2CCCC(C1)N2Cc1ccccc1 (stereo not drawn) | 5.21%
CCOc1cc(N2CCOCC2)c(OCC)cc1NC(=O)COC(=O)[C@H](Cc1c[nH]c2ccccc12)NC(C)=O | -5.51%
COc1ccc(C)cc1S(=O)(=O)Nc1cccc(Cl)c1Cl | -12.3%
COC(=O)CSc1snnc1-c1ccc(Cl)c(Cl)c1 | -8.59%
O=C(NCc1ccco1)c1ccc(Cn2c(=O)c3sccc3n(Cc3ccc(F)cc3)c2=O)cc1 | 18.4%
COCCCn1c2nc3ccccc3nc2c2c(=O)n(Cc3ccc(Cl)cc3)c(C)nc21 | 12.9%
CCn1c(-c2ccoc2C)n[nH]c1=S | -2.85%
Oc1c(Cl)cc(Cl)c(Cl)c1Cc1c(O)c(Cl)cc(Cl)c1Cl | 94.6% [fluorescence artefact?] (active)
COc1cccc2cc(C(=O)N3CCN(C(=O)c4ccccc4)CC3)c(=O)oc12 | -4.03%
CCCCNC(=O)C1(c2ccc(OC)cc2)CCOCC1 | 39.7%
Cc1nc2ccc(C(=O)N3CCN(c4ccccc4)CC3)cc2s1 | -22%
COc1ccc(Nc2oc(-c3ccccc3Cl)nc2C#N)cc1 | 76.6% [fluorescence artefact?] (active)
COc1ccccc1-c1nc(C#N)c(N2CCC(C(N)=O)CC2)o1 | -16.6%
CCOc1ccc(S(=O)(=O)Nc2ccc(S(=O)(=O)Nc3cc(OC)ccc3OC)cc2)cc1 | -5.81%
COc1ccccc1NC(=O)CSc1nnc(C)n1CC1CCCO1 (stereo not drawn) | -11.8%
